The results in this text go back to PubChem BioAssay (NCATS).

The test system of assay [1] is Zika virus NS2B-NS3 protease (linked construct). Kind of assay: Primary screen NINDS Rhodamine qHTS for Zika virus inhibitors (AID 1347160). Also: nearly all actives have a fitted effect of over 55% in size. As to activity change, negative = inhibition: % is scaled to controls: 0 for no effect and ±100 for the full control effect. Summed up:
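Each compound, titrated, sat 15 min with 25 nM linked protease before 1.5 microM Rhodamine110 substrate went in. Fluorescence gain over the next 15 min, in pH 8.0 Tris with Tween 20, gave Hill-fitted curves.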
Background: In qHTS, concentration-response curves come from the screen itself.

In assay [2] the target is Calcium and integrin-binding protein 1 (Homo sapiens) (UniProt Q99828). Kind of assay: Primary qHTS for Identification of Calcium Integrin Binding Protein 1 (CIB1) Competitor (AID 1508620).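 Also: GST tagged CIB1 binding a fluorescein labelled alphaIIb integrin peptide tracer; top concentration of the series differs between compounds; % is scaled to controls: 0 for no effect and ±100 for the full control effect.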 An outline of the steps:
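Fluorescence polarization competition: CIB1-GST (1 uM final) preincubated with compound 15 min at room temperature, then FITC-labeled alphaIIb peptide (100 nM final) added for another 15 min. Polarization read at Ex 480/Em 540.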

For assay [3], the target named is Glutathione peroxidase 1 (Homo sapiens) (UniProt P07203). Kind of assay: Primary qHTS Assay for Inhibitors of Recombinant Selenoprotein Glutathione Peroxidase 1 (GPX1) (AID 1845191). Also: % is scaled to controls: 0 for no effect and ±100 for the full control effect; nearly all actives have a fitted effect of over 65% in size. Summed up: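 GPX1 10 nM, GR 100 nM, GSH 1 mM, NADPH 0.5 mM, CHP 0.5 mM (final). 30-min cpd preincubation, RT. Ex340/Em450 read t=0, t=15 min.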
Sequence of Glutathione peroxidase 1 (Homo sapiens) (P07203 whole entry, looked up): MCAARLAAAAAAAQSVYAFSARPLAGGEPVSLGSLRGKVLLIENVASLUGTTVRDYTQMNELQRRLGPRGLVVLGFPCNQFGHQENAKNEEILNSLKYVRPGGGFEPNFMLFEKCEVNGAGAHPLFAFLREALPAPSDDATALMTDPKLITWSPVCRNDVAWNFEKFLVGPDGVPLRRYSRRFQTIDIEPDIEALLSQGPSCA
Assay [4] has as its target Luciferin 4-monooxygenase (Photinus pyralis) (UniProt P08659). Kind of assay: Primary firefly luciferase (FLuc) qHTS assay for identification of artifact compounds. (AID 1845220). Also: nearly all actives have a fitted effect of over 60% in size.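 As to activity change, negative = inhibition: plate controls were DMSO vehicle for no effect and no enzyme for full effect.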 The following applies: outcome: dose series up to 54.1 µM unless noted. An outline of the steps: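 In this counter-screen for luciferase artifacts, test compounds met substrate (10 uM each luciferin and ATP) before 10 nM enzyme started the reaction. Light output was measured 5 min later.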

Assay [5] in a line: Primary fluorescence-based thiol-reactive (MSTI) qHTS assay for identification of artifact compounds. (AID 1845221).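 Also: thiol-reactive compounds lower the probe fluorescence signal; nearly all actives have a fitted effect of over 65% in size.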 An outline of the steps: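 Curve-fitted percent inhibition (4-parameter Hill) derived from fluorescence, Ex 525/Em 598 nm, scaled with Acetyl-MSTI and MSTI; 1 h incubation at room temperature.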
For assay [6], the system named is Nanoluciferase (engineered Oplophorus gracilirostris luciferase). Kind of assay: Primary Nanoluciferase (NLuc) qHTS assay for identification of artifact compounds. (AID 1845222). Also: potency is read from the fitted curve at half-maximal effect.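 As to activity, negative = inhibition: NLuc secreted into diluted conditioned medium of S16 cells.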 Summed up:
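Using secreted nanoluciferase in S16 culture medium (0.22 um filtered, 1:55 dilution), compounds were preincubated 15 min at RT. Signal was generated with Nano-Glo reagent (1:100) over 5 min.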

Assay [7] in a line: Primary redox qHTS assay for identification of artifact compounds. (AID 1845223).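 Also: 0% = DMSO and 100% = reference compound.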 Summed up: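 Redox-cycling detection via DTT (250 uM final) oxidation coupled to Amplex Red (25 uM)/HRP (250 mU/mL) in HBSS. 15 min preincubation plus 30 min after DTT, room temperature. Ex/Em 525/598 nm; 4-parameter Hill fit against DMSO and 10 uM DA3003.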
Another assay relates to HaCat. Kind of assay: Cytotoxic Profiling of Annotated Libraries Using Quantitative High-Throughput Screening (AID 1296008). Also: nearly all actives have a fitted effect of over 60% in size. Also: potency is read from the fitted curve at half-maximal effect. The settings on record: Five cell lines viability, CellTiter-Glo ATP luminescence, 48-72 h; max response: active compounds read low. An outline of the steps: (§1)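 Compounds were pin-transferred onto cells and incubated 48 or 72 hr at 37 degree Celsius, 95% humidity. CellTiter-Glo was added, plates sat 10 min at room temperature, then ATP-coupled luminescence was imaged as the viability read-out.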
A general note: In ATP-based viability assays light output follows the ATP content of the culture.

In a further assay the test system is C33A. Kind of assay: Primary qHTS to identify gynecologic anti-cancer compounds using libraries of approved drugs and bioactive compounds (AID 1345084). Also: nearly all actives have a fitted effect of over 55% in size. Also: potency is read from the fitted curve at half-maximal effect. As to activity change, negative = cytotoxicity: % is scaled to controls: 0 for no effect and ±100 for the full control effect. The following applies: Gynecologic cancer cell panel viability, ATPlite luminescence, 48 h; series mostly up to 57.5 µM. An outline of the steps: (§2)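 Cytotoxicity screen measuring ATP content by luciferase luminescence. Each compound is applied at five concentrations for 48 h at 37 C with 5% CO2.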

A further assay has as its system CAOV3. The assay is described as above. The following applies: Gynecologic cancer cell panel viability, ATPlite luminescence, 48 h; series mostly up to 57.5 µM. An outline of the steps: as §2
Another assay has as its system CASKI. Described as above. The following applies: Gynecologic cancer cell panel viability, ATPlite luminescence, 48 h; series mostly up to 57.5 µM. Summed up:
as §2

For a further assay, the system named is Es-2. The assay is described as above. The settings on record: Gynecologic cancer cell panel viability, ATPlite luminescence, 48 h; series mostly up to 57.5 µM. Summed up: as §2
The test system of the next assay is Hek293T. Described as above. The following applies: Gynecologic cancer cell panel viability, ATPlite luminescence, 48 h, control line for the selectivity index; series mostly up to 57.5 µM. Summed up: as §2
The test system of the next assay is JEG-3. Described as above. The following applies: Gynecologic cancer cell panel viability, ATPlite luminescence, 48 h; series mostly up to 57.5 µM. An outline of the steps:
as §2

Another assay concerns OV90. The assay is described as above. The settings on record: Gynecologic cancer cell panel viability, ATPlite luminescence, 48 h; series mostly up to 57.5 µM. An outline of the steps: as §2
The next assay concerns PA-1. Described as above. The settings on record: Gynecologic cancer cell panel viability, ATPlite luminescence, 48 h; series mostly up to 57.5 µM. Summed up: as §2
The next assay deals with Tov-21-G. The description is as above. The following applies: Gynecologic cancer cell panel viability, ATPlite luminescence, 48 h; series mostly up to 57.5 µM. An outline of the steps:
as §2

The next assay concerns Tov112D. The description is as above. The settings on record: Gynecologic cancer cell panel viability, ATPlite luminescence, 48 h; series mostly up to 57.5 µM. An outline of the steps: as §2
Assay [8] has as its target Phospholipid hydroperoxide glutathione peroxidase GPX4 (Homo sapiens) (UniProt P36969). Kind of assay: Primary qHTS Assay for Inhibitors of Recombinant Selenoprotein Glutathione Peroxidase 4 (GPX4) (AID 1845192). Also: nearly all actives have a fitted effect of over 65% in size. Also: potency is read from the fitted curve at half-maximal effect. As to activity change, negative = inhibition: % is scaled to controls: 0 for no effect and ±100 for the full control effect. An outline of the steps: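 qHTS, GR-coupled: GPX4 200 nM + cpd 30 min RT → GSH 1 mM, NADPH 0.5 mM, GR 100 nM → CHP 0.5 mM start; fluor 340/450 at t0 and t15 min; no-enzyme wells as control.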

A further assay deals with NIH3T3. Kind of assay: Cytotoxic Profiling of Annotated Libraries Using Quantitative High-Throughput Screening (AID 1296008). Also: nearly all actives have a fitted effect of over 60% in size. Also: potency is read from the fitted curve at half-maximal effect. The settings on record: Five cell lines viability, CellTiter-Glo ATP luminescence, 48-72 h; max response: active compounds read low. An outline of the steps: as §1

Structures are written as SMILES. Unmarked numbers belong to inactive results. Records with an inconclusive call do not appear. Calls of active or inactive are those of the source. Calls follow the shape of the dose curve; as a rule, active = well fitted curve in the direction sought with a large enough effect; inconclusive = small, poorly fitted or top-dose-only effect, or another doubt; inactive = no such curve, though single readings can be large; an effect the other way counts as inactive or inconclusive.

Sequence of Calcium and integrin-binding protein 1 (Homo sapiens) (Q99828 whole entry, looked up): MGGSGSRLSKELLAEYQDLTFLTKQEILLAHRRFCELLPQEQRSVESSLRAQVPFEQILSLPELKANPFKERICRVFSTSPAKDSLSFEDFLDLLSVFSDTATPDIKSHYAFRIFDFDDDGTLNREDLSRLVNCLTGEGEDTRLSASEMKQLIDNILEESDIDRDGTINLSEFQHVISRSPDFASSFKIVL
Sequence of Phospholipid hydroperoxide glutathione peroxidase GPX4 (Homo sapiens) (P36969 whole entry, looked up): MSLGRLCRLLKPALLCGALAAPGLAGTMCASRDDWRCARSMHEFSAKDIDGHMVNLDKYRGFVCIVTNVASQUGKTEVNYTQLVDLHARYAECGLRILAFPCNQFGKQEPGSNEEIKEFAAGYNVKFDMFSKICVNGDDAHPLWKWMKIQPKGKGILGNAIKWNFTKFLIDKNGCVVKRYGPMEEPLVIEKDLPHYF

With `CN(CC[C@H](N)CC(=O)N[C@H]1C=C[C@@H](n2ccc(N)nc2=O)O[C@@H]1C(=O)O)C(=N)N`, the activity change, negative = inhibition in [1] was 10.8% [at 10.7 µM]. In addition, the Potency result in assay [2] was “inactive”. Also, the activity, negative = inhibition in [3] was -3.97% [at 9.52 µM]; in assay [6], 0% [at 11.6 µM]. The outcome in assay [4] is “inactive [at 11.6 µM]”. Also, the activity change, negative = thiol reactive in [5] was -6.62% [at 11.5 µM]. In addition, in assay [7], the redox activity (% of DA3003) was -9.15% [at 11.5 µM]. For the same compound, the result in the assay with HaCat was inactive. For the same compound, the activity change, negative = cytotoxicity with C33A is 6.23% [at 11.6 µM]; in the assay on CAOV3 it was 8.99% [at 11.6 µM]; in the assay on CASKI it was 4.22% [at 11.6 µM]; in the assay with Es-2, -2.42% [at 11.6 µM]; with Hek293T, 1.23% [at 11.6 µM]; in the assay on JEG-3, 12.8% [at 11.6 µM]. Moreover, the activity change, negative = cytotoxicity in the assay with OV90 was -7.37% [at 11.6 µM]; in the assay on PA-1, 5.22% [at 11.6 µM]; in the assay with Tov-21-G, 2.99% [at 11.6 µM]; with Tov112D, 1.2% [at 11.6 µM].
With `CC(=O)OC[C@]12C[C@H](OC(C)=O)C(C)=C[C@H]1O[C@@H]1[C@H](O)[C@@H](O)[C@@]2(C)[C@]12CO2`, the Potency entry in [1], in assay [2], in assay [8], in assay [5], in assay [6] and in [7] was “inactive” throughout. In addition, the compound was classed as inactive in [4]. Besides, the Potency in the assay with HaCat was 1280 nM (active); with NIH3T3, 1010 nM (active); in the assay on CAOV3, 1000 nM (active); with CASKI, 1410 nM (active); in the assay with Es-2, 1260 nM (active); in the assay with Hek293T, 398 nM (active). The Potency was 5620 nM (active) in the assay on JEG-3, 3160 nM (active) in the assay with OV90 and 2240 nM (active) with Tov112D.
In the case of `N#Cc1ccccc1-c1cc(-c2ccccn2)cn(-c2ccccc2)c1=O`, the Potency entry (in assay [1]; in assay [2]; in assay [3]; in assay [5]; in [7]; with C33A) was “inactive” throughout. In addition, the Potency result with CAOV3, in the assay on CASKI, in the assay with Es-2, with Hek293T, with JEG-3 and with OV90 was “inactive” each time. Besides, the Potency entry with PA-1, with Tov-21-G and in the assay with Tov112D was “inactive” throughout. Moreover, the Potency in assay [8] was 25500 nM (active); in assay [6] it was 10700 nM (active). In [4], the compound was classed as inactive. Besides, the max response with HaCat is 1.04%; in the assay with NIH3T3, -0.815%.
On to `C[C@H]1CN(Cc2ccc(CC(=O)N3CCC(Nc4cccc(F)c4)CC3)cc2)CCN1`, for which the Potency entry in assay [1], in [2], in assay [8], in assay [5], in [6] and in assay [7] was “inactive” throughout. The Potency entry in the assay on C33A, in the assay with CAOV3, in the assay with CASKI, in the assay on Es-2, with Hek293T and with JEG-3 was “inactive” each time. The Potency result in the assay with OV90, with PA-1, in the assay on Tov-21-G and in the assay with Tov112D was “inactive” in each case. Also, the compound was called inactive in assay [4]. For the same compound, the Potency with NIH3T3 was 20600 nM (active).
In the case of `C/C=C(\C)C(=O)O[C@@H]1[C@@H](C)[C@]2(O)C3C=C(C)C(=O)[C@@]3(O)CC(CO)=C[C@H]2C2C(C)(C)[C@@]21OC(=O)C(C)CC` (some centres undefined), the Potency entry in assay [1], in assay [2], in assay [3], in [8], in assay [5] and in assay [6] was “inactive” in each case. The Potency entry (in [7]; in the assay on C33A; in the assay with CAOV3; with CASKI; with Hek293T; with OV90) was “inactive” in each case. For the same compound, the Potency entry in the assay with Tov-21-G and in the assay on Tov112D was “inactive” in each case. Moreover, the compound was called inactive (in assay [4]; in the assay with HaCat; with NIH3T3).
